Experiments:
Conditions in all cases: Compound Concentration (nM):1000
PRKG1 = system: PRKG1
PRKG2 = system: PRKG2
PRKR = system: T1, PRKR
T1 construct: gene EIF2AK2

PRKX = system: PRKX
PRP4 = system: T2, PRP4
T2 construct: gene PRPF4B

PYK2 = system: T3, PYK2
T3 construct: gene PTK2B

QSK = system: T4, QSK
T4 construct: gene KIAA0999

RAF1 = system: RAF1
RET(M918T) = system: RET(M918T)
RET(V804L) = system: RET(V804L)
RET(V804M) = system: RET(V804M)
RET = system: RET
RIOK1 = system: RIOK1
RIOK2 = system: RIOK2
RIOK3 = system: RIOK3
RIPK1 = system: RIPK1
RIPK2 = system: RIPK2
RIPK4 = system: RIPK4
RIPK5 = system: T5, RIPK5
T5 construct: gene DSTYK

ROCK1 = system: ROCK1
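Further: KINOMEscan scanMAX binding as percent activity remaining versus control; lower means stronger binding.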

Q: What does the source list for `CC1=C(C(=O)Nc2ccc3[nH]ncc3c2)C(c2ccc3ccccc3c2)CC(=O)N1` (centres unmarked) [GSK270822A]?
A: Percent Control (PRKG1): 48%; Percent Control (PRKG2): 29%; Percent Control (PRKR): 89%; Percent Control (PRKX): 22%; Percent Control (PRP4): 62%; Percent Control (PYK2): 77%; Percent Control (QSK): 91%; Percent Control (RAF1): 87%; Percent Control (RET(M918T)): 34%; Percent Control (RET(V804L)): 46%; Percent Control (RET(V804M)): 66%; Percent Control (RET): 28%; Percent Control (RIOK1): 74%; Percent Control (RIOK2): 100%; Percent Control (RIOK3): 88%; Percent Control (RIPK1): 97%; Percent Control (RIPK2): 90%; Percent Control (RIPK4): 68%; Percent Control (RIPK5): 96%

Q: For `CC(C)COC(=O)c1ccc2c(c1)/C(=C/Nc1ccc(S(N)(=O)=O)cc1)C(=O)N2` [GW416981X], which “Percent Control” value (PRKG1) is on record?
A: 100%

Q: And the “Percent Control” value (PRKG2)?
A: 54%

Q: What about the “Percent Control” value (PRKR) of the same compound?
A: 65%

Q: What about the “Percent Control” value (PRKX) of the same compound?
A: 100%

Q: What about the “Percent Control” value (PRP4) of the same compound?
A: 96%

Q: What about the “Percent Control” value (PYK2) of the same compound?
A: 100%

Q: What about the “Percent Control” value (QSK) of the same compound?
A: 95%

Q: And the “Percent Control” value (RAF1)?
A: 100%

Q: And the “Percent Control” value (RET(M918T))?
A: 83%

Q: And the “Percent Control” value (RET(V804L))?
A: 43%

Q: And the “Percent Control” value (RET(V804M))?
A: 26%

Q: What about the “Percent Control” value (RET) of the same compound?
A: 100%

Q: And the “Percent Control” value (RIOK1)?
A: 21%

Q: What about the “Percent Control” value (RIOK2) of the same compound?
A: 100%

Q: And the “Percent Control” value (RIOK3)?
A: 15%

Q: What about the “Percent Control” value (RIPK1) of the same compound?
A: 100%

Q: And the “Percent Control” value (RIPK2)?
A: 100%

Q: What about the “Percent Control” value (RIPK4) of the same compound?
A: 100%

Q: What about the “Percent Control” value (RIPK5) of the same compound?
A: 48%

Q: What about the “Percent Control” value (ROCK1) of the same compound?
A: 36%

Q: What does the source list for `COc1cc(C)c(N(C)C(=O)CN(C)C)cc1Nc1nc(Nc2cccc(F)c2C(N)=O)c2cc[nH]c2n1` [GSK2219385]?
A: Percent Control (PRKG1): 92%; Percent Control (PRKG2): 82%; Percent Control (PRKR): 100%; Percent Control (PRKX): 95%; Percent Control (PRP4): 100%; Percent Control (PYK2): 81%; Percent Control (QSK): 100%; Percent Control (RAF1): 100%; Percent Control (RET(M918T)): 100%; Percent Control (RET(V804L)): 100%; Percent Control (RET(V804M)): 71%; Percent Control (RET): 87%; Percent Control (RIOK1): 73%; Percent Control (RIOK2): 74%; Percent Control (RIOK3): 74%; Percent Control (RIPK1): 95%; Percent Control (RIPK2): 100%; Percent Control (RIPK4): 74%; Percent Control (RIPK5): 88%; Percent Control (ROCK1): 100%

Q: With `O=C1Nc2ccc(C(=O)c3ccco3)cc2C1=Cc1cc(Cl)c(O)c(Cl)c1` [GW406108X] as the compound, how does the “Percent Control” value (PRKG1) read?
A: 100%

Q: What about the “Percent Control” value (PRKG2) of the same compound?
A: 100%

Q: What about the “Percent Control” value (PRKR) of the same compound?
A: 62%

Q: What about the “Percent Control” value (PRKX) of the same compound?
A: 100%

Q: What about the “Percent Control” value (PRP4) of the same compound?
A: 71%

Q: What about the “Percent Control” value (PYK2) of the same compound?
A: 100%

Q: And the “Percent Control” value (QSK)?
A: 100%

Q: What about the “Percent Control” value (RAF1) of the same compound?
A: 13%

Q: What about the “Percent Control” value (RET(M918T)) of the same compound?
A: 56%

Q: What about the “Percent Control” value (RET(V804L)) of the same compound?
A: 29%

Q: And the “Percent Control” value (RET(V804M))?
A: 28%

Q: And the “Percent Control” value (RET)?
A: 96%

Q: And the “Percent Control” value (RIOK1)?
A: 46%

Q: And the “Percent Control” value (RIOK2)?
A: 73%

Q: What about the “Percent Control” value (RIOK3) of the same compound?
A: 30%

Q: And the “Percent Control” value (RIPK1)?
A: 100%

Q: And the “Percent Control” value (RIPK2)?
A: 75%

Q: What about the “Percent Control” value (RIPK4) of the same compound?
A: 91%

Q: And the “Percent Control” value (RIPK5)?
A: 54%

Q: What about the “Percent Control” value (ROCK1) of the same compound?
A: 77%

Q: With `CCn1c(-c2nonc2N)nc2c(C#CC(C)(C)O)nc(OCCNC)cc21.Cl` [GSK949675] as the compound, how does the “Percent Control” value (PRKG1) read?
A: 34%

Q: And the “Percent Control” value (PRKG2)?
A: 0.5%

Q: What about the “Percent Control” value (PRKR) of the same compound?
A: 94%

Q: What about the “Percent Control” value (PRKX) of the same compound?
A: 7.9%

Q: What about the “Percent Control” value (PRP4) of the same compound?
A: 90%

Q: And the “Percent Control” value (PYK2)?
A: 100%

Q: And the “Percent Control” value (QSK)?
A: 99%

Q: And the “Percent Control” value (RAF1)?
A: 100%

Q: What about the “Percent Control” value (RET(M918T)) of the same compound?
A: 73%

Q: What about the “Percent Control” value (RET(V804L)) of the same compound?
A: 88%

Q: What about the “Percent Control” value (RET(V804M)) of the same compound?
A: 100%

Q: What about the “Percent Control” value (RET) of the same compound?
A: 96%

Q: And the “Percent Control” value (RIOK1)?
A: 100%

Q: What about the “Percent Control” value (RIOK2) of the same compound?
A: 91%

Q: What about the “Percent Control” value (RIOK3) of the same compound?
A: 100%

Q: And the “Percent Control” value (RIPK1)?
A: 100%

Q: And the “Percent Control” value (RIPK2)?
A: 100%

Q: And the “Percent Control” value (RIPK4)?
A: 100%

Q: What about the “Percent Control” value (RIPK5) of the same compound?
A: 99%

Q: And the “Percent Control” value (ROCK1)?
A: 57%

Q: Which “Percent Control” value (PRKG1) does the source give for `CCS(=O)(=O)c1ccc(OC)c(Nc2ncc(-c3cccc(F)c3)o2)c1` [GW621970X] here?
A: 100%

Q: What about the “Percent Control” value (PRKG2) of the same compound?
A: 100%

Q: What about the “Percent Control” value (PRKR) of the same compound?
A: 76%

Q: And the “Percent Control” value (PRKX)?
A: 100%

Q: And the “Percent Control” value (PRP4)?
A: 100%

Q: What about the “Percent Control” value (PYK2) of the same compound?
A: 100%

Q: What about the “Percent Control” value (QSK) of the same compound?
A: 99%

Q: And the “Percent Control” value (RAF1)?
A: 100%

Q: What about the “Percent Control” value (RET(M918T)) of the same compound?
A: 52%

Q: What about the “Percent Control” value (RET(V804L)) of the same compound?
A: 84%

Q: What about the “Percent Control” value (RET(V804M)) of the same compound?
A: 100%

Q: And the “Percent Control” value (RET)?
A: 67%

Q: And the “Percent Control” value (RIOK1)?
A: 94%

Q: And the “Percent Control” value (RIOK2)?
A: 71%

Q: What about the “Percent Control” value (RIOK3) of the same compound?
A: 100%

Q: And the “Percent Control” value (RIPK1)?
A: 85%

Q: What about the “Percent Control” value (RIPK2) of the same compound?
A: 57%

Q: And the “Percent Control” value (RIPK4)?
A: 100%

Q: What about the “Percent Control” value (RIPK5) of the same compound?
A: 100%

Q: And the “Percent Control” value (ROCK1)?
A: 96%

Q: What does the source list for `NS(=O)(=O)c1ccc(Nc2ncc(-c3ccccc3)o2)cc1` [GW572399X]?
A: Percent Control (PRKG1): 96%; Percent Control (PRKG2): 100%; Percent Control (PRKR): 55%; Percent Control (PRKX): 100%; Percent Control (PRP4): 100%; Percent Control (PYK2): 100%; Percent Control (QSK): 100%; Percent Control (RAF1): 100%; Percent Control (RET(M918T)): 100%; Percent Control (RET(V804L)): 100%; Percent Control (RET(V804M)): 100%; Percent Control (RET): 100%; Percent Control (RIOK1): 73%; Percent Control (RIOK2): 100%; Percent Control (RIOK3): 89%; Percent Control (RIPK1): 100%; Percent Control (RIPK2): 100%; Percent Control (RIPK4): 100%; Percent Control (RIPK5): 94%; Percent Control (ROCK1): 85%

Q: Which “Percent Control” value (PRKG1) does the source give for `Cl.O=S1CCN(Cc2ccc(-c3ccc4ncnc(Nc5ccc(OCc6ccccc6)c(F)c5)c4c3)o2)CC1` [GW576924A] here?
A: 100%

Q: What about the “Percent Control” value (PRKG2) of the same compound?
A: 100%

Q: And the “Percent Control” value (PRKR)?
A: 86%

Q: What about the “Percent Control” value (PRKX) of the same compound?
A: 100%

Q: What about the “Percent Control” value (PRP4) of the same compound?
A: 100%

Q: And the “Percent Control” value (PYK2)?
A: 100%

Q: And the “Percent Control” value (QSK)?
A: 100%

Q: What about the “Percent Control” value (RAF1) of the same compound?
A: 100%

Q: And the “Percent Control” value (RET(M918T))?
A: 100%

Q: What about the “Percent Control” value (RET(V804L)) of the same compound?
A: 100%

Q: And the “Percent Control” value (RET(V804M))?
A: 100%

Q: What about the “Percent Control” value (RET) of the same compound?
A: 100%

Q: And the “Percent Control” value (RIOK1)?
A: 93%

Q: What about the “Percent Control” value (RIOK2) of the same compound?
A: 83%

Q: What about the “Percent Control” value (RIOK3) of the same compound?
A: 100%

Q: And the “Percent Control” value (RIPK1)?
A: 100%

Q: What about the “Percent Control” value (RIPK2) of the same compound?
A: 43%

Q: What about the “Percent Control” value (RIPK4) of the same compound?
A: 92%

Q: And the “Percent Control” value (RIPK5)?
A: 87%

Q: What about the “Percent Control” value (ROCK1) of the same compound?
A: 100%

Q: How did the “Percent Control” value (PRKG1) turn out when `NS(=O)(=O)c1ccc(N/N=C2\C(=O)Nc3ccc(Cl)cc32)cc1` [GW280670X] was run?
A: 85%

Q: What about the “Percent Control” value (PRKG2) of the same compound?
A: 100%

Q: What about the “Percent Control” value (PRKR) of the same compound?
A: 86%

Q: What about the “Percent Control” value (PRKX) of the same compound?
A: 100%

Q: And the “Percent Control” value (PRP4)?
A: 100%

Q: What about the “Percent Control” value (PYK2) of the same compound?
A: 100%

Q: What about the “Percent Control” value (QSK) of the same compound?
A: 100%

Q: And the “Percent Control” value (RAF1)?
A: 100%

Q: What about the “Percent Control” value (RET(M918T)) of the same compound?
A: 100%

Q: And the “Percent Control” value (RET(V804L))?
A: 100%

Q: What about the “Percent Control” value (RET(V804M)) of the same compound?
A: 100%

Q: And the “Percent Control” value (RET)?
A: 100%

Q: And the “Percent Control” value (RIOK1)?
A: 74%

Q: What about the “Percent Control” value (RIOK2) of the same compound?
A: 100%

Q: And the “Percent Control” value (RIOK3)?
A: 89%

Q: And the “Percent Control” value (RIPK1)?
A: 100%

Q: What about the “Percent Control” value (RIPK2) of the same compound?
A: 100%

Q: What about the “Percent Control” value (RIPK4) of the same compound?
A: 100%

Q: And the “Percent Control” value (RIPK5)?
A: 100%

Q: What about the “Percent Control” value (ROCK1) of the same compound?
A: 100%

— paper PMC7826789 (International Journal of Molecular Sciences, 2021)
